Screen size: about 310,000 compounds; about 14,000 (4.5%) showed an effect of 50% or more. The effect is printed as a negative number. This excerpt belongs to a sample that is enriched for strong results.
Target: human ether-à-go-go-related gene (hERG) potassium channel (human, UniProt Q12809)
Experiment: primary screen, population patch clamp on CHO cells stably expressing hERG; higher = less effect of the substance
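Note: peak tail current of the secondary pulse compared with the same well before compound.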

Chain of human ether-à-go-go-related gene (hERG) potassium channel (Q12809 whole entry, looked up): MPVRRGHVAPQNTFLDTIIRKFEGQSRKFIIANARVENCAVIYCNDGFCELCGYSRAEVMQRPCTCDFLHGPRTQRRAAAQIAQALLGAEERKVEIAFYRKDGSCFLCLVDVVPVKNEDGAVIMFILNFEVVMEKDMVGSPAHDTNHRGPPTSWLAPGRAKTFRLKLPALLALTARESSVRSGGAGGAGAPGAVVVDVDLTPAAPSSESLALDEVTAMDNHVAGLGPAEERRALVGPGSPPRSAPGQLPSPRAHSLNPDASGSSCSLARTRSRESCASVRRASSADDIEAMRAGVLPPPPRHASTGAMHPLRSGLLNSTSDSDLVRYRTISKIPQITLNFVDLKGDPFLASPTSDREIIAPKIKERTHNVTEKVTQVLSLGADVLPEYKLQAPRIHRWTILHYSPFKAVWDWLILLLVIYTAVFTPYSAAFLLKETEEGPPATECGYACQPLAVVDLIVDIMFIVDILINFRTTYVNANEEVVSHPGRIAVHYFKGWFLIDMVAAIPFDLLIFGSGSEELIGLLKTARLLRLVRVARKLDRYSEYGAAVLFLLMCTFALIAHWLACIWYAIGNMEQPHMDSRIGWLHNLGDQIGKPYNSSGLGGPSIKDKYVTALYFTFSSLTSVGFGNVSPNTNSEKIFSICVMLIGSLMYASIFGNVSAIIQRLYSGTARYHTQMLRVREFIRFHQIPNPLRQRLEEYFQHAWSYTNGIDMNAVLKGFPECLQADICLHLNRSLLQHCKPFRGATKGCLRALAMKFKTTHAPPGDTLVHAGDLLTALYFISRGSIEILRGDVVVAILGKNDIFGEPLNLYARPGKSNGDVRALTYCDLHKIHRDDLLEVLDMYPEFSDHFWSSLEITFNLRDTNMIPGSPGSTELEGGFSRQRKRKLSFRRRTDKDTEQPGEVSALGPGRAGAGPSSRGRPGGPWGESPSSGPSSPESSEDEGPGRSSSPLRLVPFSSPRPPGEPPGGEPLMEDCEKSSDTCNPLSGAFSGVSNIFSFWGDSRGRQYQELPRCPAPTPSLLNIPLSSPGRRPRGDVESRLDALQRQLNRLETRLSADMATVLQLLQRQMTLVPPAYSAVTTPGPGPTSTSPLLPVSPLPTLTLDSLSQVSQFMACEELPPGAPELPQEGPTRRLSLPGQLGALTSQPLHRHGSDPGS

Structure (SMILES) | hERG current change (%, negative = inhibition) at 10uM [%]
COc1cc(C2Nc3cccc4cccc(c34)N2)ccc1OC(C)=O | 11.2
CC1(C)CC(c2csc(N)n2)CCO1 (stereo not shown) | 2.95
Cc1ccc(S(=O)(=O)NCCC(=O)N2CCC(C(N)=O)CC2)cc1C | -6.54
COc1ccc(NS(=O)(=O)c2cccc(C(=O)NNC(=O)c3ccccc3OC)c2)cc1 | -16.4
Cc1c(C)n(C)c2ccc([N+](=O)[O-])cc12 | -4.04
COc1ccc(CN(C)CC(=O)Nc2ccc(Cl)cc2F)c(OC)c1.O=C(O)C(=O)O | -16.1
O=c1oc2ccccc2c2c1ncn2C1CCCCC1 | -51.7
Cl.O=C(CCCN1CCc2[nH]c3ccc(F)cc3c2C1)c1ccc(F)cc1 | -70.4
CCOc1ccc(N2C(=O)/C(=C/c3cccs3)N(CC(=O)OC)C2=S)cc1 | -28
O=C(CSc1nnc2ccc(-c3cccnc3)nn12)Nc1ccc(F)cc1F | -64.9
FC(F)(F)c1cnc(N2CCC(=NOCc3ccc(Cl)cc3)CC2)c(Cl)c1 | 29.6
COc1ccccc1NC(=O)CCCN1C(=O)C2CC=CCC2C1=O (stereo not shown) | 11.1
CCCCNCc1ccc(OCc2ccc(Cl)nc2)c(OC)c1.Cl | -32.7
CSc1nnc([C@@H](NC(=O)OC(C)(C)C)C(C)C)o1 | -13.6
Cc1ccc(C(=O)NC2CCN(S(=O)(=O)c3ccc(F)cc3)CC2)cc1 | 11.6
Cc1cc(-c2nnc(SCC(=O)Nc3cccc(Cl)c3)n2N)n[nH]1 | -71.9
COc1ccc(CCNc2cc(C)nc3c(-c4ccc(Cl)cc4)c(C)nn23)cc1OC | 15.5
CC1CCCN(CC(O)COCc2ccccc2)C1.Cl (stereo not shown) | -1.07
COc1ccccc1-c1cc(C(=O)NC(C)c2ccccc2)no1 (stereo not shown) | 9.56
O=C(N/N=C/c1cccc(OC(=O)c2ccccc2Cl)c1)c1cccnc1 | -17
COc1cc2c(cc1OC)-c1cc(Nc3ccc(C)cc3)nc(=O)n1CC2 | -8.97
Cc1cc(C)c(S(=O)(=O)N2CCN(C(=O)c3ccc(-n4cncn4)c([N+](=O)[O-])c3)CC2)c(C)c1 | -62.5

Structure (SMILES) | hERG current change (%, negative = inhibition) at 10uM [%]
CCOC(=O)N1CCN(C(=O)/C(=C/c2ccc(OC)c(OC)c2)NC(=O)c2ccccc2)CC1 | -34.5
O=[N+]([O-])c1cc(Cl)ccc1Nc1ccccc1 | 9.85
O=C1CN(C(=O)c2ccccc2F)C(c2ccc(F)cc2)c2cc(Br)ccc2N1 (stereo not shown) | -23
COc1cc(CNc2nnnn2C)ccc1OCc1c(F)cccc1Cl | 0.756
COCc1c(C(=O)OCC(=O)NCCc2ccc(S(N)(=O)=O)cc2)oc2ccccc12 | -0.489
COc1ccc(C(CNC(=O)CNC(=O)c2cccc(Cl)c2)N2CCCC2)cc1 (stereo not shown) | -33.8
COc1ccc(C(CCN2CCOCC2)c2c(O)cc(OC)cc2OC)cc1 (stereo not shown) | -47.1
CCN(CC)C(=O)CSc1ncnc2c1cnn2-c1ccccc1 | -14.2
COc1ccc(OCc2cc(C(=O)N(C)CC3CCCCO3)no2)c(Cl)c1 (stereo not shown) | -17.4
O=[N+]([O-])c1ccc(N2CCN(c3ccc(Cl)nn3)CC2)c(Cl)c1 | -23.7
CCOc1ccc(C(=O)NCC(=O)N2CC=C(c3ccccc3)CC2)cc1OCC | -62.9
CCC1(c2ccccc2)NC(=S)N(c2ccc(C)cc2)N1 (stereo not shown) | 22
COC(=O)c1cc(=O)nc2scc(C)n12 | -23.1
CNC(=O)c1c(C)nn(-c2ccc(F)c(Cl)c2)c1-c1cc(C)on1 | 4.71
O=C(CSc1nn(-c2ccccc2)c(=S)s1)Nn1cnnc1 | 14.8
Cc1cc2oc(=O)cc(CN3CCC(C)CC3)c2c(C)c1Cl | -2.84
CC1=C(/C=C/c2ccccc2)CCN(C)C1.Cl | -24.6
CN1CCN(c2ccc(NC(=O)c3cc4ccccc4o3)cc2)CC1 | -72.3
COc1ccc(C(OCC(O)CN2CCC(O)CC2)c2ccc(OC)cc2)cc1 (stereo not shown) | -48
COCCCn1c(SCC(=O)Nc2ccccc2)nnc1-c1ccncc1 | -6.82
Cc1sc2nc(CN3CCCC3)nc(Cl)c2c1C | -4.03

From publication PMC4336329 (PLoS ONE, 2015)
